This passage reports Percent Effect results from ChEMBL document CHEMBL3988442, “University of Dundee, Small-Polar-MMV Screening Library” (2021).

SMILES strings stand for the structures. For some assays here: Entries with a potency or affinity are not part of this list.

Holding throughout (design): scale not given: direction of the effect not stated beside the values
In assay [1] the target is Protein translocase subunit SecA (Escherichia coli (strain K12)) (UniProt P10408). As to the kind of experiment: Assay to Identify E. coli SecA ATPase Inhibitors. The class given is functional. The following applies: 30 µM.
Protein translocase subunit SecA (Escherichia coli (strain K12)), sequence (P10408 whole entry): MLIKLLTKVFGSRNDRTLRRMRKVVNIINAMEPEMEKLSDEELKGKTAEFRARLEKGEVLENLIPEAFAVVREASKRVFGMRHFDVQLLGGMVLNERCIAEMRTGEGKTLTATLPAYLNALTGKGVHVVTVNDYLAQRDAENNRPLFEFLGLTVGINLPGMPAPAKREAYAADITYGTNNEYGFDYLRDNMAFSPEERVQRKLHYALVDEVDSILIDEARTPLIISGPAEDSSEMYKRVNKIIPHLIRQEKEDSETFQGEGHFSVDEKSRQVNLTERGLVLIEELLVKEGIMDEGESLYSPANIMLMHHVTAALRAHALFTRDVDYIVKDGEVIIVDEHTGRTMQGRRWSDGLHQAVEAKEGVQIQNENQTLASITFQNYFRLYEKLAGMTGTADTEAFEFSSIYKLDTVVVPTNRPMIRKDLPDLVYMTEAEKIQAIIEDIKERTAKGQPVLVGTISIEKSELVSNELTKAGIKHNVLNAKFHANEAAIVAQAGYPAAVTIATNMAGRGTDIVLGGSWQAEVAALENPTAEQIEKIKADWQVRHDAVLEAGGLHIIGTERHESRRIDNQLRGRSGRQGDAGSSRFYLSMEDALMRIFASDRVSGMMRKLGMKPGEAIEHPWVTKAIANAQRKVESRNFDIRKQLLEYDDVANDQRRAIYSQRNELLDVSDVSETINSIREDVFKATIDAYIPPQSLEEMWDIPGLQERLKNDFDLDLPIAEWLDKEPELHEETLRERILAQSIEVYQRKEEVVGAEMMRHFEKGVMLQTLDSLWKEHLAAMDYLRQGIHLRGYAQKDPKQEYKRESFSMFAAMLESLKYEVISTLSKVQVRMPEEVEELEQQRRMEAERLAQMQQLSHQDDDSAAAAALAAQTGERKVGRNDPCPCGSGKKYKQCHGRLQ
Assay [2] has as its target T1, Ubiquitin-activating enzyme e1, putative (Leishmania donovani (strain BPK282A1)) (UniProt E9BSI1).
T1 sequence (whole entry): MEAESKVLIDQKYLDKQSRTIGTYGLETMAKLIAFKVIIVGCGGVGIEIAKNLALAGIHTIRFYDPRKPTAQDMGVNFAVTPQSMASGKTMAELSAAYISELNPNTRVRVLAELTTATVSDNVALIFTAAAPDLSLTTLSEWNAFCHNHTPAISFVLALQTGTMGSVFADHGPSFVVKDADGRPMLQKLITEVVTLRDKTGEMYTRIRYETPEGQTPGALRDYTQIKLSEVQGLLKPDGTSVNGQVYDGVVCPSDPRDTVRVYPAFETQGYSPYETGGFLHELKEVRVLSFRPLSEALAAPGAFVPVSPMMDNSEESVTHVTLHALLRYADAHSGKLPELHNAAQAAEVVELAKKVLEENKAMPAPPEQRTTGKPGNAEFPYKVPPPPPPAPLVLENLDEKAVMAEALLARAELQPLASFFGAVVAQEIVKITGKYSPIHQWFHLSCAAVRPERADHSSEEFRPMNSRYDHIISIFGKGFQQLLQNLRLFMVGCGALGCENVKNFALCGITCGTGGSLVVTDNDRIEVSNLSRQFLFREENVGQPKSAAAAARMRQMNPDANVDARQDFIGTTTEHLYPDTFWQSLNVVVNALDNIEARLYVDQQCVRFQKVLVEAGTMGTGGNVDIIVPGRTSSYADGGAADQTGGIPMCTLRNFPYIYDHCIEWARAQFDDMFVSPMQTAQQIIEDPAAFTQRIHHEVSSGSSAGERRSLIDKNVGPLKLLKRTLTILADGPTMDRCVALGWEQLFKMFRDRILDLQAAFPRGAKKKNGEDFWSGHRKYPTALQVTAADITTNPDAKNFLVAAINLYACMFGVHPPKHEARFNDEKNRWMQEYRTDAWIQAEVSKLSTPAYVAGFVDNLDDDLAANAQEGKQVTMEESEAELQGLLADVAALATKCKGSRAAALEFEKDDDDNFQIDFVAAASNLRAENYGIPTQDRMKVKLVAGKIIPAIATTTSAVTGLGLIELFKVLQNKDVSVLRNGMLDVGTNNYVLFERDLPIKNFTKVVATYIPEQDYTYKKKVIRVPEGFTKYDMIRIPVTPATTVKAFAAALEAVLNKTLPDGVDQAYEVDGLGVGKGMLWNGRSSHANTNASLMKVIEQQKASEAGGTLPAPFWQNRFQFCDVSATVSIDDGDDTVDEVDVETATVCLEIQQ
As to the kind of experiment: Leishmania donovani Ubiquitin Activating Enzyme (LdE1). Format: functional. The following applies: 30 µM.

The target in assay [3] is AMP-activated protein kinase, AMPK (Homo sapiens) (UniProt P54646+O43741+P54619+Q9UGJ0+Q9Y478+Q13131+Q9UGI9). As to the kind of experiment: AMP-dependent Kinase enzyme assay. An in vitro enzyme assay that detects ADP turnover that is directly proportional to AMPK activity. This uses naive AMPK that is activated during the assay with MK-8722. The class given is functional. As to conditions: 30 µM.

Assay [4] addresses Sialic acid-binding Ig-like lectin 9 (Homo sapiens) (UniProt Q9Y336). As to the kind of experiment: Hs-Siglec9 ALPHAscreen SOP 20170721. As to conditions: 10 µM. For orientation: Bead proximity is the source of the signal in Alpha formats.
In the next assay the test system is Trypanosoma cruzi. Briefly: Trypanosoma cruzi phosphomannomutase and mannose-1-phosphate guanylyltransferase assay. The class given is functional. The following applies: 10 µM.
Assay [5] addresses T2, Arginase-2, mitochondrial (Homo sapiens) (UniProt P78540).
T2 sequence (whole entry): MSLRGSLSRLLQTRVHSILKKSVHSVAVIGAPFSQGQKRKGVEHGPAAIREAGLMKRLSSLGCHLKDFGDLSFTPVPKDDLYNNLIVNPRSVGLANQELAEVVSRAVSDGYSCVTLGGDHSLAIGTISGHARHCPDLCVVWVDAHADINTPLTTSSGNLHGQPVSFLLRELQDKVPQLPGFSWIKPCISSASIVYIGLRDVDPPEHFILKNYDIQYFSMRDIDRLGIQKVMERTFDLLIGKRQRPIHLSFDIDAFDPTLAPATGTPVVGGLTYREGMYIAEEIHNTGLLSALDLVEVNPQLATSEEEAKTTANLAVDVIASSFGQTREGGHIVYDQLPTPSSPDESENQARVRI
Briefly: in vitro enzyme assay to detect the production of urea directly proportional to the activity of Arginase II. Also: in the data most compounds retested in dose-response had high values. The class given is functional. As to conditions: 33.3 µM.

Assay [6] addresses T3, Proteasome subunit beta (Trypanosoma cruzi) (UniProt O96673).
T3 sequence (whole entry): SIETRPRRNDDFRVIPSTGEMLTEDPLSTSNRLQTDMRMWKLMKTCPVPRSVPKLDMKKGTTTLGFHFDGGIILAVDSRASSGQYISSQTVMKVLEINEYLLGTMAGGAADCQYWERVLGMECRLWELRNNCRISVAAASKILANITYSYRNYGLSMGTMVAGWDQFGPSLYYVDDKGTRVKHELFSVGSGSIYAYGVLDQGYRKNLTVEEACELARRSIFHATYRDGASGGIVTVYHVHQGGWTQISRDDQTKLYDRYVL
Briefly: Trypanosoma cruzi proteasome chymotrypsin-like activity (TcProtChymo) assay. Also: in the data most compounds retested in dose-response had high values. The class given is functional. The following applies: 9.37 µM.

A further assay is filed under the species Homo sapiens. Briefly: To identify inhibition of the IFN signalling (Jak-Stat) pathway via expression of an eGFP reporter gene under the control of an IFN-stimulated response element (ISRE) containing MxA promoter. Format: functional. As to conditions: 30 µM. Background: A reporter such as luciferase makes a cellular process visible.
In assay [7] the target is T4, Tyrosyl-tRNA synthetase, putative (Trypanosoma cruzi (strain CL Brener)) (UniProt Q4DSP6).
T4 sequence (whole entry): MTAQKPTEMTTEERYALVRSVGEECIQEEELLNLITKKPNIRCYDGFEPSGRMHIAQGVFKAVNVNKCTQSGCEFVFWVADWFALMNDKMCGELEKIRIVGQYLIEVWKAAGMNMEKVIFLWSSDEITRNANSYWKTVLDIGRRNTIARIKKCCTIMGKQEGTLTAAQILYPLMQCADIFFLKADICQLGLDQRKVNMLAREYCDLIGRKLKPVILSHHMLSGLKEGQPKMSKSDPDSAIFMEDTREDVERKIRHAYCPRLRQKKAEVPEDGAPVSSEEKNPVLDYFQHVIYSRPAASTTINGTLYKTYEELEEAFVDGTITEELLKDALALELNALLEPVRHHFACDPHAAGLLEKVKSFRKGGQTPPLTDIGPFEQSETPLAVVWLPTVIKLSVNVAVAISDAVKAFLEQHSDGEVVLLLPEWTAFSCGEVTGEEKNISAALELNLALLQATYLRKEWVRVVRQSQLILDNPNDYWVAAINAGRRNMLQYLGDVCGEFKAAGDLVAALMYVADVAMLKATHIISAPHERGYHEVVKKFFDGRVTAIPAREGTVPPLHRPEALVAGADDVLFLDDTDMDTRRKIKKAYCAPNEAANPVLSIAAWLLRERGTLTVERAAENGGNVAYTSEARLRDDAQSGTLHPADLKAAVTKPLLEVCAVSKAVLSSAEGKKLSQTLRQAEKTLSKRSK
As to the kind of experiment: Trypanosoma cruzi tyrosyl tRNA synthetase (TcYRS) _High Tyrosine SOP. Also: in the data most compounds retested in dose-response had high values. The class given is functional. The following applies: 30 µM.

The target of assay [8] is T4, Tyrosyl-tRNA synthetase, putative (Trypanosoma cruzi (strain CL Brener)). As to the kind of experiment: Trypanosoma cruzi tyrosyl tRNA synthetase (TcYRS) SOP. Format: functional. As to conditions: 30 µM.
In assay [9] the target is Chromo domain-containing protein 1 (Saccharomyces cerevisiae (strain ATCC 204508 / S288c) (Baker's yeast)) (UniProt P32657). Briefly: ScCHD-1 Enzyme Inhibition Assay. Also: in the data most compounds retested in dose-response had high values. Format: functional. As to conditions: 30 µM.
Chromo domain-containing protein 1 (Saccharomyces cerevisiae (strain ATCC 204508 / S288c) (Baker's yeast)), sequence (P32657 whole entry, the tested form may be a part): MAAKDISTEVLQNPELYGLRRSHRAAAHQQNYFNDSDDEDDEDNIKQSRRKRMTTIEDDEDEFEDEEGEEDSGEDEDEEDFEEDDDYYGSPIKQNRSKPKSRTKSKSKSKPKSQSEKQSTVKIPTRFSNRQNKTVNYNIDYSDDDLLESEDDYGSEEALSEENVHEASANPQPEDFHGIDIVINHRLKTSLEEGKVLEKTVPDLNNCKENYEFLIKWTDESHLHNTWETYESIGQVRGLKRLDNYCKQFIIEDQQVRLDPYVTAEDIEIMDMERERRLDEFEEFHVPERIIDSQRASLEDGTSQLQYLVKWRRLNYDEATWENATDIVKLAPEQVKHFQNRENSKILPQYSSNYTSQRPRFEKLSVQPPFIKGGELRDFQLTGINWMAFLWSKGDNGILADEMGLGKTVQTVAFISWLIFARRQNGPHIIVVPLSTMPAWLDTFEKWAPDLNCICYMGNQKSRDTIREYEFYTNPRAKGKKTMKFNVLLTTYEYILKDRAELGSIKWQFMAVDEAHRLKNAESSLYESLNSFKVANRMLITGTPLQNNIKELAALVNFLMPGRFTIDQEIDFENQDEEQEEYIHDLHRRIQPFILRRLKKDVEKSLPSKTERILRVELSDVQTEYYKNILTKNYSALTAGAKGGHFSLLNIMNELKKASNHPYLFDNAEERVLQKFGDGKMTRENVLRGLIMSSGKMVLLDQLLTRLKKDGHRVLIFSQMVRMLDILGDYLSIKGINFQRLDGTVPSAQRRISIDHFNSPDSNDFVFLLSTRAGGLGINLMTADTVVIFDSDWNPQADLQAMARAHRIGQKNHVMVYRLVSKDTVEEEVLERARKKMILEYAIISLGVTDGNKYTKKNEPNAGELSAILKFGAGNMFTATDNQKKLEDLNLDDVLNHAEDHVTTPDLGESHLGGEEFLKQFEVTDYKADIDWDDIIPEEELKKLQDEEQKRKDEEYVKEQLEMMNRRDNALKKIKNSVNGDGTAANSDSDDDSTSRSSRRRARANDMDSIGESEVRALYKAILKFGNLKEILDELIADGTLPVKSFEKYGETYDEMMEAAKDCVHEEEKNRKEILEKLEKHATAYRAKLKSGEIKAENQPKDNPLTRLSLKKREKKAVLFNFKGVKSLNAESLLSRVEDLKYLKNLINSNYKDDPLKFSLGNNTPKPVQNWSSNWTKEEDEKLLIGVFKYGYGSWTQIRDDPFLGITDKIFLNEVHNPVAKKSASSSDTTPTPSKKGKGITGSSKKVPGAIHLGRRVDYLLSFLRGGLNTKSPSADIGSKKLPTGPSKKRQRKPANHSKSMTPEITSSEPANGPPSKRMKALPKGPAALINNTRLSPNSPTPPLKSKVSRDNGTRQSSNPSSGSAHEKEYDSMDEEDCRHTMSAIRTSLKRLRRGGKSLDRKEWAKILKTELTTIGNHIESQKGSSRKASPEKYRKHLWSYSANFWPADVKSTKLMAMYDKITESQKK

Sialic acid-binding Ig-like lectin 9 (Homo sapiens), sequence (Q9Y336 whole entry): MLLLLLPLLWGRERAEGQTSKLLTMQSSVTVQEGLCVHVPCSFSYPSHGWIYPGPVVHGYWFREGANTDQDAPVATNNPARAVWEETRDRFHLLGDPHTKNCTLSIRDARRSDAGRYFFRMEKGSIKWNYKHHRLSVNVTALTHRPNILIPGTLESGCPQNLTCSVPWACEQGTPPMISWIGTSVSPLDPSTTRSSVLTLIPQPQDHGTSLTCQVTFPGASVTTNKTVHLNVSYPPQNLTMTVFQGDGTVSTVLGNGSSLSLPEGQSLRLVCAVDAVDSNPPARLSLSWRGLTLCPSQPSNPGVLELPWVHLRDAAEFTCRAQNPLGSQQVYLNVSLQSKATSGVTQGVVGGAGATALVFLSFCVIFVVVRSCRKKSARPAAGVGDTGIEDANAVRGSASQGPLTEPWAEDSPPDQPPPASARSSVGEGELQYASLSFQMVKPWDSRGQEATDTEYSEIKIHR

For `O=C(NCc1ccco1)[C@H]1C[C@H]2OCC[C@H]2N(C(=O)c2ccco2)C1`, the Percent Effect in [1] is -4.08%; in [2], -2.67%; in [3] it was 12.4%; in [4], 1.43%; with Trypanosoma cruzi, -3.09%; in [5], -50.4%. Besides, the Percent Effect in assay [6] was 12%; in the assay listed under Homo sapiens it was -6.88%; in [7], -3.12%; in [8], -5%; in assay [9], 63.9%.

Regarding `COc1ccc(CNC2CCCN(Cc3noc(C)n3)C2)cc1F` (stereo not given), the Percent Effect in assay [1] is -10.4%; in assay [2], 10.4%; in assay [3] it was 0.711%; in assay [4], 4.31%; with Trypanosoma cruzi, -5.06%; in assay [5], -3.2%. Moreover, the Percent Effect in assay [6] is -1.01%; in the assay filed under Homo sapiens, 32.5%; in [7], 0.971%; in assay [8] it was -2.44%; in assay [9] it was -5.61%.

Turning to `CCOc1ncccc1NC(=O)N1CCN(c2cccc(C)c2C)CC1`, the Percent Effect is -0.972% in [1]; 10.8% in assay [2]; 2.83% in assay [3]; -3.7% in assay [4]; -10.1% in the assay on Trypanosoma cruzi; 5.36% in [5]. For the same compound, the Percent Effect in assay [6] stood at 4.49%; in the assay listed under Homo sapiens it was 15.3%; in assay [7], 3.96%; in assay [8] it was 13.4%; in assay [9] it was 1.36%.

Consider `COc1ccc(Nc2nc3c(C)nn(C)c3c(=O)n2C)c(OC)c1`, for which the Percent Effect was -1.13% in [1]; 15.6% in assay [2]; -2.05% in [3]; 14.5% in assay [4]; 6.79% in the assay with Trypanosoma cruzi; -12.4% in [5]. The Percent Effect in assay [6] was 10.3%; in the assay filed under Homo sapiens, 0.301%; in assay [7], 8.6%; in [8], 18.5%; in assay [9], -5.3%.

In the case of `COc1cccc(COCC(=O)N2CCN(CC(C)(C)O)CC2)c1`, the Percent Effect was 1.47% in [1]; -5.26% in [2]; 7.35% in assay [3]; 8.14% in assay [4]; -3.76% with Trypanosoma cruzi; 6.51% in assay [5]. The Percent Effect in [6] is -0.167%; in the assay listed under Homo sapiens, 21%; in [7] it was 1.47%; in assay [8], -2.44%; in assay [9], -5.7%.

For `O=S(=O)(NC1=NCN(CCc2cccs2)CN1)c1ccccc1`, the Percent Effect in [1] is -3.47%; in assay [2], 9.33%; in assay [3] it was 1.7%; in assay [4], 2.24%; with Trypanosoma cruzi, 6.29%; in assay [5], -11.1%. Besides, the Percent Effect in [6] is 18.3%; in the assay filed under Homo sapiens, 19.6%; in assay [7] it was 5.29%; in assay [8], 12.8%; in assay [9], -7.27%.

For `Cc1ccc(NC(=O)N2CCC(NC(=O)c3ccc(C)o3)CC2)cc1`, the Percent Effect in [1] was -4.11%; in assay [2], 15.6%; in assay [3], 3.14%; in assay [4], 4.46%; in the assay on Trypanosoma cruzi, 2.45%; in [5], 0.632%. For the same compound, the Percent Effect in assay [6] was 6.39%; in the assay filed under Homo sapiens, 8.38%; in [7], 8.57%; in assay [8], 23.5%; in assay [9] it was -10.9%.

Consider `O[C@]1(c2ccccn2)CC[C@@H]2CN(Cc3cccc4ncccc34)C[C@@H]21`, for which the Percent Effect in assay [1] is -4.41%; in [2], 9.46%; in [3], 11.8%; in [4], -7.79%; in the assay on Trypanosoma cruzi, -1.38%; in assay [5], 0.696%. Besides, the Percent Effect in assay [6] is 21.4%; in the assay listed under Homo sapiens, 21.9%; in [7], 9.68%; in assay [8], 9.09%; in assay [9], -13.1%.

Take `CCc1nnsc1C(=O)NCCn1nc2ccccn2c1=O`: the Percent Effect in [1] is -5.54%; in assay [2] it was 18.9%; in assay [3], -7.77%; in assay [4], 20.2%; in the assay on Trypanosoma cruzi, 5.66%; in assay [5], 4.25%. Moreover, the Percent Effect in assay [6] was 8.8%; in the assay listed under Homo sapiens, -0.849%; in [7], 6.93%; in assay [8] it was 18.3%; in [9], -9.16%.

Consider `O=C(c1ccco1)N1CCOCC2(CCN(C3CCOCC3)C2)C1` (stereo not given), for which the Percent Effect in [1] was -0.734%; in assay [2], 1.33%; in assay [3], -1.65%; in [4], 3.4%; with Trypanosoma cruzi, -7.47%; in assay [5], -2.29%. The Percent Effect is 7.95% in assay [6]; 2.53% in the assay filed under Homo sapiens; 0% in [7]; 5.13% in assay [8]; -6.06% in assay [9].
